Data published in PubChem BioAssay AID588722 (National Center for Advancing Translational Sciences (NCATS), 2011).
Active and inactive are the calls of the source.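 How the source made its calls: active means potency under 20 µM; inactive means the rest.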

assay: High Content Assay for Compounds that inhibit the Assembly of the Perinucleolar Compartment:Cell Migration; conditions: PC3M cell invasion in 3D collagen microchannel, Hoechst imaging
Text: The perinucleolar compartment (PNC) is a non-membrane-bound nuclear subdomain that is associated with but structurally distinct from the nucleolus. The PNC is a heritable trait, in which the number of PNCs per cell in daughter cells often mimics that of their mother cells. The PNC is heterogeneous in shape, is stable through interphase, disassembles during mitosis, and reassembles in early G1. The PNC is concentrated with newly synthesized RNA polymerase III (pol III) RNAs (MRP RNA, RNAse P H1 RNA, hY RNAs[hY1, 2, 5], Alu RNA, and SRP [7SL] RNA) and RNA binding proteins (nucleolin, PTB, CUG-BP, KSRP, Raver1, Raver2, and Rod). […] In collaboration between Sui Huang from Northwestern University and the NCGC, a high content assay was developed and screened. The hits were then tested in follow-up assays. High-content tumor cell migration assays in 3-dimensional extracellular matrices are powerful tools for modeling and understanding the biology of this critical step in the process of metastasis. However, most of the available methods are not amenable to the throughput required by studies of comparative pharmacology or small scale screening. For this reason, we worked with BellBrook Labs(R) to test our compounds in their automated high-content tumor cell invasion assays.[35] A standard screening-sized plate with an array of embedded microchannels was designed and constructed from common thermoplastics. NIH Chemical Genomics Center [NCGC] NIH Molecular Libraries Probe Centers Network [MLPCN] MLPCN Grant: MH082371 Assay Submitter (PI): Sui Huang, Northwestern University, Feinberg School of Medicine, Cell and Molecular Biology, Chicago, Illinois.
PC3M cells were tested for invasion through 3D fibrillar collagen in the Iuvo Single Microchannel Plate, in the presence of varying levels of test compounds. Channels were prefilled with 820 nL of 3-dimensional type I collagen at 1 mg/mL, through the input port. Following gelation, 2,000 PC3M cells were seeded into the output port using growth media (RPMI + 10% FBS with antibiotics) in a volume of 5 microL. Cells were incubated in a 37 masculineC incubator inside a humidified container to control evaporation (Bioassay dish, Corning). Media including test compounds was changed daily for 5 days. At the end of the assay, cells were fixed and stained with Hoechst 33342, then imaged with 4x objective under epifluorescence. Under these conditions, we can reliably identify cells across the 140 microm height range of the microchannel. Test compounds were serially diluted by a factor of 3, to produce 10 concentrations ranging from 50 or 100 microM to 2.5 nM.

**Q.** Which Potency does the source give for `CSc1nnc2c3ccccc3n(CCc3ccccc3)c2n1` here?
**A.** The Potency was 4.3 µM (active).

**Q.** Which Potency does the source give for `COc1ccc(-c2nc(NC(=O)c3n[nH]c(=O)c4ccccc34)sc2C)cc1` here?
**A.** The Potency was 3.8 µM (active).

**Q.** Which Potency does the source give for `CCN(CC)C(=O)N1c2ccccc2C=Cc2ccccc21` here?
**A.** Its Potency is 2.1 µM (active).

**Q.** Which Potency does the source give for `O=C(Nc1cccnc1)c1cccs1` here?
**A.** The Potency was 1.6 µM (active).

**Q.** With `COc1ccc(-n2c(SC(C)C(=O)Nc3ncc(Cl)cc3Cl)nc3ccccc32)cc1` (stereo unspecified) as the molecule, how does the outcome read?
**A.** Its outcome is “inactive”.

**Q.** With `CN1c2ccccc2C(C)(C)C12CC(c1ccc(Cl)c(S(=O)(=O)N3CCCC3)c1)=NO2` (stereo unspecified) as the molecule, how does the Potency read?
**A.** The Potency was 3.2 µM (active).

**Q.** Which Potency does the source give for `Cc1oc(-c2ccccc2Cl)nc1CSCC(=O)N1CCCC1` here?
**A.** Its Potency is 6.2 µM (active).

**Q.** With `Cc1c(NC(=O)COC(=O)c2cc(-c3ccc(-c4ccccc4)cc3)nc3ccccc23)c(=O)n(-c2ccccc2)n1C` as the molecule, how does the Potency read?
**A.** The Potency was 0.117 µM (active).

**Q.** For `CCOC(=O)Cn1c(-c2nonc2NC(=O)c2ccccc2F)nc2ccccc21`, which outcome is on record?
**A.** The outcome was “inactive”.

**Q.** With `N=c1c2c(-c3ccccc3)c(-c3ccccc3)n(Cc3ccccc3)c2ncn1CCCO` as the molecule, how does the Potency read?
**A.** Its Potency is 11.5 µM (active).

**Q.** For `COC(=O)c1c(-c2ccccc2)csc1NC(=O)c1c(-c2ccccc2)noc1C`, which outcome is on record?
**A.** Its outcome is “inactive”.
